Data from PubChem BioAssay (NCATS).
Records with an inconclusive call do not appear. A call without a number means that no potency is given here. Unmarked numbers belong to inactive results. Calls of active or inactive are those of the source. Calls come from the whole dose curve; as a rule, active = well fitted curve in the direction sought with a large enough effect; inconclusive = small, poorly fitted or top-dose-only effect, or another doubt; inactive = no such curve, though single readings can be large; an effect the other way counts as inactive or inconclusive.

Key:
[1] = target: Rap guanine nucleotide exchange factor 3 (Homo sapiens) (UniProt O95398); test: Confirmatory qHTS for antagonist of cAMP-regulated guanine nucleotide exchange factor 3 (EPAC1) (AID 1645880); conditions: EPAC1 Rap1B-BODIPY-GDP exchange, fluorescence; activity, negative = inhibition: at 115 µM (top of the series); note: nearly all actives have a fitted effect of over 55% in size
Sequence of Rap guanine nucleotide exchange factor 3 (Homo sapiens) (O95398 whole entry, looked up): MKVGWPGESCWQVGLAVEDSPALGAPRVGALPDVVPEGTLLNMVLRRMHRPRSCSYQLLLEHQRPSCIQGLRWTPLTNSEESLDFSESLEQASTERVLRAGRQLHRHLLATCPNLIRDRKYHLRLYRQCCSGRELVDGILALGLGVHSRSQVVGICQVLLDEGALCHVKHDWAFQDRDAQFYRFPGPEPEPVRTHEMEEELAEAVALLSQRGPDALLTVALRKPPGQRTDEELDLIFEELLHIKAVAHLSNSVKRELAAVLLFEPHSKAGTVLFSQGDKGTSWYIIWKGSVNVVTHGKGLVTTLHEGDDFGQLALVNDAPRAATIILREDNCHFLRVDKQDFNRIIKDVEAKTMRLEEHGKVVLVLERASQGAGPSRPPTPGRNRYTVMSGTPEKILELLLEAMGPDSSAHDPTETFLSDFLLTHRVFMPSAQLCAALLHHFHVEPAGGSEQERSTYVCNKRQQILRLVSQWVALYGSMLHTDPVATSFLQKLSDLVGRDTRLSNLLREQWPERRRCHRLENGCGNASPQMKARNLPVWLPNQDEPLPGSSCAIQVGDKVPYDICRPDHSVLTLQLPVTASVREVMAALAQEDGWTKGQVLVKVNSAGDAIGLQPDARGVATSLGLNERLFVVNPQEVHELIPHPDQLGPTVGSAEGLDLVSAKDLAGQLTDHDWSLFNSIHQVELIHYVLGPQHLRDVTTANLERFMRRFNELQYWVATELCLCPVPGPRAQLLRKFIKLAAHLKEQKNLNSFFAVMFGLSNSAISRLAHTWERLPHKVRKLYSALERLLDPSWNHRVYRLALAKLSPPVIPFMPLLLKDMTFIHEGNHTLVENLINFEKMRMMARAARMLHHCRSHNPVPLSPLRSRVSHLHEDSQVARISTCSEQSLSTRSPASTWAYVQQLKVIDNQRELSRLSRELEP
Method in brief: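 Released BODIPY-GDP fluoresces less than Rap1-bound BODIPY-GDP; the signal is followed at 480/540 nm at 5-min intervals over 30 min, after 5 min at room temperature. Reactions contain 100 nM EPAC1, 250 nM RAP1B-BODIPY-GDP and 50 uM GDP; results are normalized to ATA and DMSO.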

[2] = target: Rap guanine nucleotide exchange factor 4 (Homo sapiens) (UniProt Q8WZA2); test: Confirmatory qHTS for agonist of cAMP-regulated guanine nucleotide exchange factor 4 (EPAC2) (AID 1645884);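 note: nucleotide exchange releases bodipy-GDP from Rap1 and this lowers its fluorescence; nearly all actives have a fitted effect of over 65% in size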; note: potency is the fitted concentration of half-maximal effect
Sequence of Rap guanine nucleotide exchange factor 4 (Homo sapiens) (Q8WZA2 whole entry, looked up): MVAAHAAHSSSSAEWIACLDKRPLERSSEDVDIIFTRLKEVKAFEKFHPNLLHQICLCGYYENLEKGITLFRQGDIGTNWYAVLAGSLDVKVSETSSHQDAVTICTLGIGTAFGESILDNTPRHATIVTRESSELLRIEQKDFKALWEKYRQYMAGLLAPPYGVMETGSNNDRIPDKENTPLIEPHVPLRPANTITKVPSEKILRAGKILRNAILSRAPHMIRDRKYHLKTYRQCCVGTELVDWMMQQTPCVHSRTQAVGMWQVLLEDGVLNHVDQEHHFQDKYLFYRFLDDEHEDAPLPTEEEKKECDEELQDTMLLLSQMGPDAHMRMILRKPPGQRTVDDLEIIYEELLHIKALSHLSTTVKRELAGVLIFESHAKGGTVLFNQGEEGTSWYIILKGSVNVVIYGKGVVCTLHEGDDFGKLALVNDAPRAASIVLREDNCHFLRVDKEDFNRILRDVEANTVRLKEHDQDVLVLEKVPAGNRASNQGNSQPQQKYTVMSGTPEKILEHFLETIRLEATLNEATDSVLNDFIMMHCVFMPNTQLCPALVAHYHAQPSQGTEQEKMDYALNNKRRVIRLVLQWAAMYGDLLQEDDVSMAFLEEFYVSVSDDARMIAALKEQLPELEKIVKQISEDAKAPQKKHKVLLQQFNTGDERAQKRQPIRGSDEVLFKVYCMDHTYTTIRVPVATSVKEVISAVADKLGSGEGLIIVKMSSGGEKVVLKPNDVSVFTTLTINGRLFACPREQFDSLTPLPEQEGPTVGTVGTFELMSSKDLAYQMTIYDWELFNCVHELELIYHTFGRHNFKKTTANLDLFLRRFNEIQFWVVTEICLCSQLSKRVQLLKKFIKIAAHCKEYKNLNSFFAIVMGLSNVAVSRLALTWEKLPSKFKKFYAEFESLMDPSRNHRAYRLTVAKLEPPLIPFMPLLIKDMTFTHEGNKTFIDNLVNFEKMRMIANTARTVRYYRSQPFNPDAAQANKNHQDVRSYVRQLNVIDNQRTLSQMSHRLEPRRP

[3] = target: Rap guanine nucleotide exchange factor 4 (Homo sapiens) (UniProt Q8WZA2); test: Confirmatory qHTS for antagonist of cAMP-regulated guanine nucleotide exchange factor 4 (EPAC2) (AID 1645885); note: nearly all actives have a fitted effect of over 25% in size; note: potency is the fitted concentration of half-maximal effect
[4] = target: Rap guanine nucleotide exchange factor 3 (Homo sapiens) (UniProt O95398); test: Counterscreen qHTS for antagonist of cAMP-regulated guanine nucleotide exchange factor 3 (EPAC1) (AID 1645888)
Method in brief: (§1)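 Rap1B-BODIPY-GDP 250 nM + GDP 50 uM; cpds 7-pt, final 9.74 nM–152 uM (activator mode) or from 7.32 nM upwards (inhibitor mode); RT; FI 480/540 nm at 5 and 30 min, then ± cAMP, reread.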

[5] = target: Rap guanine nucleotide exchange factor 3 (Homo sapiens) (UniProt O95398); test: Counterscreen qHTS for agonist of cAMP-regulated guanine nucleotide exchange factor 3 (EPAC1) (AID 1645889); note: nearly all actives have a fitted effect of over 40% in size; note: potency is the fitted concentration of half-maximal effect
Method in brief: as §1

[6] = target: Tumor susceptibility gene 101 protein (Homo sapiens) (UniProt Q99816); test: qHTS Assay for Iinhibitors of HIV-1 Budding by Blocking the Interaction of PTAP/TSG101: Hit Validation (AID 651600); note: nearly all actives have a fitted effect of over 70% in size
Sequence of Tumor susceptibility gene 101 protein (Homo sapiens) (Q99816 whole entry, looked up, the tested form may be a part): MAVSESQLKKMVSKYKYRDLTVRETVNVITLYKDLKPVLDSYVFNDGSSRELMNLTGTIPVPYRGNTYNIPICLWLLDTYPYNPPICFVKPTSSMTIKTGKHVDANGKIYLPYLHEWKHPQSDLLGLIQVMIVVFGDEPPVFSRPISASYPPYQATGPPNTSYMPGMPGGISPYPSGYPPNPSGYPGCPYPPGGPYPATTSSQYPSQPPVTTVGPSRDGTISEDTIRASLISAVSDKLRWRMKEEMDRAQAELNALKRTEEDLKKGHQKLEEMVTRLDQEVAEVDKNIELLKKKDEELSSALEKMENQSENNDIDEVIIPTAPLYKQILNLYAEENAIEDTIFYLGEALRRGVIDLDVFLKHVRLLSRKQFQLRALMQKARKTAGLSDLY
Method in brief: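 Fluorescence polarization binding assay: Tsg101 binding domain (10 uM) mixed with compounds and FITC-labeled PTAP peptide (50 nM) in HEPES pH 7.5, 0.15 M NaCl, 0.01% Tween 20, EDTA, TCEP; 20 min at r.t.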

Row | SMILES | Potency [1] | activation [2] | Potency [3] | activity change, negative = inhibition [4] | Potency [5] | Potency [2] | Potency [4] | activation [5] | Potency [6]
1 | O=C(OCCN1C(=O)c2cccc3c(N4CCOCC4)ccc(c23)C1=O)c1ccccc1Cl | inactive | 17.6% [at 17.1 µM, percent relative to cAMP agonist control] | inactive | 1.86% [at 30.8 µM] | 11.2 µM (active) | – | – | – | –
2 | COc1cc(C2CC(=O)Oc3cc(C)cc(C)c32)cc(OC)c1OC (configuration not stated) | inactive | – | 1.51 µM (active) | – | inactive | inactive | inactive | – | –
3 | COc1ccc(N=Cc2c(O)n(-c3cccc(C)n3)c(=O)c3ccccc23)c(OC)c1 | inactive | -25.1% [at 17.1 µM, percent relative to cAMP agonist control] | inactive | 31% [at 30.8 µM] | – | – | – | 19.8% [at 30.8 µM] | –
4 | CCOC(=O)C1=C(C)N=c2s/c(=C/c3ccc(OCC(=O)O)c(OC)c3)c(=O)n2C1c1ccc(Cl)cc1 (configuration not stated) | inactive | – | inactive | – | inactive | inactive | inactive | – | –
5 | CCN(CC)c1ccc2cc(C(N)=O)c(=N)oc2c1 | inactive | 2.03% [at 17.1 µM, percent relative to cAMP agonist control] | inactive | -1.22% [at 30.8 µM] | – | – | – | – | –
6 | C(=C(c1ccccc1)c1ccccc1)c1ccccn1 | inactive | – | 84.9 µM (active) | – | inactive | inactive | inactive | – | –
7 | O=c1oc2ccc(Cl)cc2nc1/C=C(\O)c1cccs1 | inactive | 14.5% [at 17.1 µM, percent relative to cAMP agonist control] | inactive | 7.64% [at 30.8 µM] | – | – | – | 11.4% [at 30.8 µM] | –
8 | CCOc1ccccc1NC(=O)CSc1nccn1-c1cccc(C)c1 | inactive | – | inactive | – | inactive | inactive | inactive | – | –
9 | CCCCCn1nc(-c2ccccc2)c2nc3ccccc3nc21 | inactive | 2.69% [at 17.1 µM, percent relative to cAMP agonist control] | inactive | 19.6% [at 30.8 µM] | – | – | – | 10.8% [at 30.8 µM] | –
10 | COc1ccccc1CNc1cc(C)nc2nc(-c3ccc(C)cc3)nn12 | inactive | – | inactive | – | inactive | inactive | inactive | – | –
11 | O=C(/C=C/c1ccc(N2CCOCC2)cc1)c1ccccc1 | inactive | – | inactive | – | inactive | inactive | inactive | – | –
12 | Cc1cccc(-c2nc3nc(C)cc(NCc4ccccc4Cl)n3n2)c1 | inactive | – | inactive | – | – | inactive | inactive | – | –
13 | COC(=O)c1c(NC(=O)c2ccc(S(=O)(=O)N(C)C3CCCCC3)cc2)sc2c1CCN(C)C2 | inactive | – | inactive | – | 89.1 µM (active) | inactive | inactive | – | –
14 | CCOc1cc(/C=C2\CCCc3c2nc2ccccc2c3C(=O)O)ccc1OC | inactive | – | inactive | – | 100 µM (active) | 112 µM (active) | inactive | – | –
15 | O=C(O)c1cccc(-c2ccc(/C=c3/sc4nc5ccccc5n4c3=O)o2)c1 | inactive | – | inactive | – | inactive | inactive | inactive | – | –
16 | O=c1oc2cc(O)ccc2cc1-c1nc2c(s1)CCc1ccccc1-2 | inactive | – | inactive | – | inactive | 100 µM (active) | inactive | – | –
17 | COc1ccc(-c2nc(N/N=C(\C)c3ccc(O)cc3)c3ccccc3n2)cc1 | inactive | -0.683% [at 17.1 µM, percent relative to cAMP agonist control] | inactive | 8.99% [at 30.8 µM] | – | – | – | 22.7% [at 30.8 µM] | –
18 | CN(C)c1ccc(/C=C2\SC(=S)N(Nc3ncc(C(F)(F)F)cc3Cl)C2=O)cc1 | inactive | – | 16.9 µM (active) | – | 17.8 µM (active) | 112 µM (active) | inactive | – | –
19 | CC(=O)NC(c1cccc(F)c1)c1nc(-c2ccccc2)cs1 (configuration not stated) | inactive | 10% [at 17.1 µM, percent relative to cAMP agonist control] | inactive | -20.8% [at 30.8 µM] | – | – | – | 45.7% [at 30.8 µM] | –
20 | Cc1ccccc1-n1c(O)c(/C=C/C=Nc2ccccc2)c(=O)[nH]c1=O | inactive | – | inactive | – | 39.8 µM (active) | 112 µM (active) | inactive | – | –
21 | CC(C)n1cc(/C=C/c2cc[n+](C)cc2)c2ccccc21 | inactive | – | inactive | – | 56.2 µM (active) | 112 µM (active) | inactive | – | –

Row | SMILES | Potency [1] | activation [2] | Potency [3] | activity change, negative = inhibition [4] | Potency [5] | Potency [2] | Potency [4] | activation [5] | Potency [6]
22 | Cc1cccc(NCc2cccc3ccccc23)n1 | inactive | 4.47% [at 17.1 µM, percent relative to cAMP agonist control] | inactive | -11.4% [at 30.8 µM] | – | – | – | – | –
23 | COc1ccc(C)cc1CN1C(=O)c2ccccc2C1=O | inactive | -0.218% [at 17.1 µM, percent relative to cAMP agonist control] | inactive | -7.92% [at 30.8 µM] | – | – | – | 12.1% [at 30.8 µM] | –
24 | CC(C)(C)CNC(=O)c1cccc2c1C(=O)c1ccc(-c3cc4ccccc4o3)cc1S2(=O)=O | inactive | – | inactive | – | inactive | 79.4 µM (active) | inactive | – | –
25 | COc1ccc2oc(C)c(C(=O)c3ccccc3)c2c1 | inactive | 5.91% [at 17.1 µM, percent relative to cAMP agonist control] | inactive | 1.7% [at 30.8 µM] | – | – | – | 7.36% [at 30.8 µM] | –
26 | CCN(CC)c1ccc2cc(C=O)c(=O)oc2c1 | inactive | 6.38% [at 17.1 µM, percent relative to cAMP agonist control] | inactive | 96.9% [at 30.8 µM] | 12.6 µM (active) | – | – | – | –
27 | Cc1ccc(-c2csc3ncnc(Nc4ccc(C(=O)O)cc4)c23)cc1 | inactive | – | inactive | – | inactive | inactive | inactive | – | –
28 | Cc1cccn2c(=O)c(/C=C(\C#N)c3nc4ccccc4n3C)c(Oc3ccc(Br)cc3)nc12 | inactive | – | inactive | – | 39.8 µM (active) | inactive | inactive | – | –
29 | CCCN1C(=O)S/C(=C/c2ccc(N3CCOCC3)o2)C1=O | inactive | – | 67.5 µM (active) | – | inactive | 112 µM (active) | inactive | – | –
30 | CN1CCc2c(sc(NC(=O)CSc3ccccc3)c2-c2nc3ccccc3s2)C1 | inactive | – | inactive | – | – | inactive | inactive | – | –
31 | Cc1ccc2[nH]cc(/C=C/c3cc[n+](C)cc3)c2c1 | inactive | – | inactive | – | 56.2 µM (active) | 112 µM (active) | inactive | – | –
32 | N#C/C(=C\c1ccc(N2CCOCC2)o1)c1nc2ccccc2[nH]1 | inactive | – | inactive | – | 39.8 µM (active) | 112 µM (active) | inactive | – | –
33 | Cc1ccc(N2C(=O)c3cccc4c(N)ccc(c34)C2=O)c2cccnc12 | inactive | – | inactive | – | 10 µM (active) | 112 µM (active) | inactive | – | –
34 | CCCN1C(=O)c2cccc3c(N4CCCCC4)ccc(c23)C1=O | inactive | – | inactive | – | 39.8 µM (active) | 100 µM (active) | inactive | – | –
35 | Cc1ccc(N=Cc2sc(O)c3ccccc23)c(C)c1 | inactive | -3.2% [at 17.1 µM, percent relative to cAMP agonist control] | inactive | -0.317% [at 30.8 µM] | – | – | – | 10.3% [at 30.8 µM] | –
36 | COC(=O)c1c(SC)nc2ccccc2c1OCc1ccc(C)cc1C | inactive | – | inactive | – | inactive | inactive | inactive | – | –
37 | CN(Cc1cccs1)c1nc(-c2cccnc2)nc2ccccc12 | inactive | 12.1% [at 17.1 µM, percent relative to cAMP agonist control] | inactive | -10.3% [at 30.8 µM] | – | – | – | 51% [at 30.8 µM] | –
38 | O=C(N/N=C/c1cccnc1)c1cc(-c2ccccc2OCc2ccccc2)n[nH]1 | inactive | – | inactive | – | 25.1 µM (active) | 89.1 µM (active) | inactive | – | –
39 | CCC(C)n1c(=N)c(C#N)cc2c(=O)n3ccccc3nc21 (configuration not stated) | inactive | -1.22% [at 17.1 µM, percent relative to cAMP agonist control] | inactive | -20.2% [at 30.8 µM] | – | – | – | -4.07% [at 30.8 µM] | –
40 | Cc1ccc2oc(=O)c(/C=C(\O)c3ccccc3)nc2c1 | inactive | 10.1% [at 17.1 µM, percent relative to cAMP agonist control] | inactive | 0.517% [at 30.8 µM] | – | – | – | 12.5% [at 30.8 µM] | inactive
41 | COc1ccc(N=Cc2sc(O)c3ccccc23)cc1 | inactive | 2.81% [at 17.1 µM, percent relative to cAMP agonist control] | inactive | 46.8% [at 30.8 µM] | – | – | – | 29% [at 30.8 µM] | –
